Source: PubChem BioAssay (EPA / NIEHS)
Records with an inconclusive call do not appear. Active and inactive are the calls of the source. The calls were made as follows: active = hit-call score of the fitted dose curve at least 0.9, where 1 is the maximum; inconclusive = response in the unintended direction; inactive = score below 0.9.

molecular target: human Opioid Receptor Mu (Opiate Mu), OPRM1 (gene 4988) (UniProt P35372); test: NVS_GPCR_hOpiate_mu: NovaScreen (NVS) G Protein-Coupled Receptor Assay for human Opioid Receptor Mu (Opiate Mu) (AID 2283290);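 also: hits lower bound tracer signal versus DMSO meaning displacement of the ligand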
Sequence (P35372 whole entry, looked up): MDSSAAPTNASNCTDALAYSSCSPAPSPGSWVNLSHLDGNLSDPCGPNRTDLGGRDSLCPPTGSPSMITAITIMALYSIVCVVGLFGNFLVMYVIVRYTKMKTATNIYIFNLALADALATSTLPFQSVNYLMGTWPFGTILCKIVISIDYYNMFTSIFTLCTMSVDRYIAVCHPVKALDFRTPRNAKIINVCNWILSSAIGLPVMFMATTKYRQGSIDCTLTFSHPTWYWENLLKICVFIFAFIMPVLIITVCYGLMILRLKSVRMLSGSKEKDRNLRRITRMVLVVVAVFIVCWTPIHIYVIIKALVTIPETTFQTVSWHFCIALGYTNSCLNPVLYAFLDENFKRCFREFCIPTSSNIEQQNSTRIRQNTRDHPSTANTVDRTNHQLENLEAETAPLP
Outline: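 Cell-free radioligand binding to membranes from CHO cells expressing the receptor; bound tracer measured by filter-based scintillation counting 2.5 hours after dosing. Loss of signal versus DMSO baseline reflects displacement; primary screen at 25 uM in duplicate, actives followed up in concentration series.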

Compound | AC50 | outcome
O=c1oc2ccccc2c(O)c1C(CC(O)c1ccc(-c2ccc(Br)cc2)cc1)c1ccccc1 (stereo unspecified) | 13.7 µM (active) | –
[Cl][Sn]([c]1ccccc1)([c]1ccccc1)[c]1ccccc1 | 0.664 µM (active) | –
O=S(=O)(C(Cl)(Cl)Cl)C(Cl)(Cl)Cl | 7.84 µM (active) | –
CN(C)C(=S)S | 6.66 µM (active) | –
N#CCCC(Br)(C#N)CBr (stereo unspecified) | 20.6 µM (active) | –
CCCCCCCCCCCCc1cccc(S(=O)(=O)O)c1 | 14.4 µM (active) | –
CCOP(=O)(OCC)SCCSCC | – | inactive

molecular target: rat Adrenergic Receptor, Alpha 2 (Adra2), Non-selective Binding, Adra2a (gene 25083) (UniProt P22909); test: NVS_GPCR_rAdra2_NonSelective: NovaScreen (NVS) G Protein-Coupled Receptor Assay for rat Adrenergic Receptor, Alpha 2 (Adra2), Non-selective Binding (AID 2283299)
Sequence (P22909 whole entry, looked up): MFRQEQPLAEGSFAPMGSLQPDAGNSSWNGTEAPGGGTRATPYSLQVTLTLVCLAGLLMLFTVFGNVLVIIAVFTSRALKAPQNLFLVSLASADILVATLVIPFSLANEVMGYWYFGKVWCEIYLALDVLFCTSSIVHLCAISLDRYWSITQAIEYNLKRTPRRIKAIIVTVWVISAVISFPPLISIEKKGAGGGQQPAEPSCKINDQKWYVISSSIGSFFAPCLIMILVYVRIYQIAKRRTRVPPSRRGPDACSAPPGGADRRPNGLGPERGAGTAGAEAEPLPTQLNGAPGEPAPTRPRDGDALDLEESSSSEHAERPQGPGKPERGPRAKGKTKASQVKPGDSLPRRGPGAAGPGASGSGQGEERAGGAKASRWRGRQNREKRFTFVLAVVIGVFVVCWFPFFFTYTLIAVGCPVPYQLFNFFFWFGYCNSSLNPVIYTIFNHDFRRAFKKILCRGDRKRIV
Outline: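 Rat cortical membranes, radioligand competitive displacement read by filter-based scintillation counting 1.25 hours after dosing. Primary screen in duplicate at 25 uM; actives followed up in concentration series.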

Compound | AC50 | outcome
[Cl][Sn]([c]1ccccc1)([c]1ccccc1)[c]1ccccc1 | 9.5 µM (active) | –
C[N+](C)(C)Cc1ccccc1 | 31.5 µM (active) | –
COc1ccccc1N | 25 µM (active) | –
CCC(C)(C#N)N=NC(C)(C#N)CC (stereo unspecified) | – | inactive
